Measured values: PubChem BioAssay (Tox21)
Records with an inconclusive call do not appear. Where a call stands in place of a potency, no number is given. The source made the active and inactive calls. Calls come from the whole dose curve; as a rule, active = well fitted cell-killing curve with a large enough effect in the repeat runs; inconclusive = weak or mixed curves, or effect the other way; inactive = no such curve, though single readings can be large or run the other way.

Assay: qHTS assay to identify small molecule antagonists of the progesterone receptor (PR) signaling pathway - cell viability counter screen (AID 1346798); note: nearly all actives have a fitted effect of over 50% in size
Details: PR-UAS-bla HEK293T viability, CellTiter-Glo luminescence, 16 h; series mostly up to 92.4 µM
From the text: National Center for Advancing Translational Sciences [NCATS]
NIH Chemical Genomics Center [NCGC]
U.S. Environmental Protection Agency [EPA]
National Institutes of Environmental Health Sciences [NIEHS]
National Toxicology Program [NTP]
U.S. Food and Drug Administration [FDA]
Progesterone receptor (PR), a nuclear hormone receptor, plays an important role in development, metabolic homeostasis and reproduction. It is activated by the steroid hormone progesterone. Endocrine disrupting chemicals (EDCs) and their interactions with steroid hormone receptors like PR causes disruption of normal endocrine function. To identify the compounds that inhibit PR signaling, a PR-UAS-bla GripTite cell line i.e. PR-UAS-bla HEK293T (Invitrogen, Carlsbad, CA, USA) containing a beta-lactamase reporter gene under the control of an UAS response element was used to screen Tox21 10K compound library. The cytotoxicity of the Tox21 compound library against the PR-bla cell line was tested in parallel by measuring the cell viability using CellTiter-Glo assay in the same wells.
Tox21 Assay Protocol Summary:
PR-UAS-bla HEK293T cells were dispensed at 3,000 cells/4 uL of assay medium containing 2% charcoal stripped FBS per well into black wall/clear-bottom 1536-well plates using a Multidrop Combi (ThermoFisher Scientific, Waltham, MA) dispenser. After the assay plates were incubated at a 37C and 5% CO2 for 4 hr, 23 nL of compounds dissolved in DMSO, positive controls or DMSO only was transferred to the assay plate by a Pintool station (Kalypsys, San Diego, CA), followed by addition of 1 uL of R5020 in assay medium using a Flying Reagent Dispenser (FRD, Aurora Discovery, San Diego, CA). The plates were incubated at 37C and 5% CO2 for 16 hr. Then 1 uL of LiveBLAzer B/G FRET substrate was added using a Flying Reagent Dispenser, the plates were incubated at room temperature for 2 hours, and fluorescence intensity was measured by an Envision plate reader (PerkinElmer, Shelton, CT). For cell viability readout that measures cytotoxicity, 4 uL/well of CellTiter-Glo reagent was added into the assay plates using a FRD. After 30 min incubation at room temperature, the luminescence intensity in the plates was measured using a ViewLux (PerkinElmer) plate reader.
Potency is the fitted concentration of half-maximal effect.

| Structure (SMILES) | Potency |
| --- | --- |
| C[Si](C)(C)O[Si](C)(C)O[Si](C)(C)C | inactive |
| OCCOc1cccc(OCCO)c1 | inactive |
| CCCCCCCCCCCCSCCOCCO | inactive |
| CC(C(=O)O)c1ccc2c(c1)Cc1cccnc1O2 (stereo not given) | inactive |
| O=C(OC1C[C@H]2CC[C@@H](C1)[N+]21CCCC1)C(O)(c1ccccc1)c1ccccc1 (stereo not given in full) | inactive |
| O=C1c2ccccc2C(=O)C1c1ccc2ccccc2n1 | inactive |
| CCc1c(C)[nH]c2c1C(=O)C(CN1CCOCC1)CC2 (stereo not given) | inactive |
| CC(C)Oc1ccccc1O | inactive |
| O=C(c1ccc(Cl)cc1)c1ccc(Cl)cc1 | inactive |
| CCCC1CCCC(=O)O1 (stereo not given) | inactive |
| O=C(O)c1cc(C(=O)O)cc([N+](=O)[O-])c1 | inactive |
| Cc1ccc2ccccc2c1[N+](=O)[O-] | inactive |
| C/C=C1\[C@H]2C=C(C)C[C@]1(N)c1ccc(=O)[nH]c1C2 | inactive |
| N#Cc1ccc(CC(=O)c2cccc(C(F)(F)F)c2)cc1 | inactive |
| COC(=O)Cc1cccc2ccccc12 | inactive |
| C=CC(=O)NC(C)(C)C | inactive |
| Cc1ccc(NC(=O)c2ccc(CN3CCN(C)CC3)cc2)cc1Nc1nccc(-c2cccnc2)n1 | inactive |
| Oc1ccc(CCNCCCCCCNCCc2ccccc2)cc1O | inactive |
| N#C[C@@H]1CC(F)(F)CN1C(=O)CNC1CC2CCC(C1)N2c1ncccn1 (stereo not given in full) | inactive |
| Cc1c(N=C=O)cccc1N=C=O | inactive |

| Structure (SMILES) | Potency |
| --- | --- |
| C/C(=C(\CCO)SS/C(CCO)=C(\C)N(C=O)Cc1cnc(C)nc1N)N(C=O)Cc1cnc(C)nc1N | inactive |
| N#CCCCC(C#N)CCC#N (stereo not given) | inactive |
| COc1cccc([C@H](O)C2CCN(CCc3ccc(F)cc3)CC2)c1OC | inactive |
| [O-][n+]1ccc(Cl)cc1 | inactive |
| CC(C)(C)c1cc(C=O)cc(C(C)(C)C)c1O | inactive |
| O=C1OC(=O)C2CC=CCC12 (stereo not given) | inactive |
| CCCCCCCCCCCCSC#N | inactive |
| C=C[Si](OCC)(OCC)OCC | inactive |
| C1CCN(CN2CCCCC2)CC1 | inactive |
| CCN(CC)CC(=O)OCC(=O)[C@@]1(O)CC[C@H]2[C@@H]3CCC4=CC(=O)CC[C@]4(C)[C@H]3[C@@H](O)C[C@@]21C | inactive |
| CC/C=C/CCO | 31.2 µM (active) |
| CCCCOC(=O)C(C)Oc1ccc(Oc2ccc(C(F)(F)F)cn2)cc1 (stereo not given) | inactive |
| C=C[Si]1(C)O[Si](C)(C=C)O[Si](C)(C=C)O[Si](C)(C=C)O1 (stereo not given) | inactive |
| O=C(NC1CCN(CCc2c[nH]c3ccccc23)CC1)c1ccccc1 | inactive |
| O=C(OCCCCCOC(=O)c1ccccc1)c1ccccc1 | inactive |
| CC(CC(C#N)(c1ccccc1)C(C)C)N(C)C (stereo not given) | inactive |
| CCCCCC1CCC(=O)O1 (stereo not given) | inactive |
| CCCC(=O)OCCC(C)C | inactive |
| O=C(c1ccco1)N1CCNCC1 | inactive |
| Oc1ccc(Oc2ccccc2)cc1 | inactive |
